SMILES strings stand for the structures. The whole screen tested about 16,000 compounds, of which about 4,000 (25%) were called active. Another 26% or so got no clear call; they are omitted. The call rests on the fitted dose curve; in most records, active means well fitted curve in the direction sought with a large enough effect; inconclusive means small, poorly fitted or top-dose-only effect, or effect the other way; inactive means no such curve, though single readings can be large or run the other way. These entries were drawn from the full list.
On the % scale 0 is the no-effect control and ±100 the full control effect.

Sequence of Cytochrome P450 2C9 (Homo sapiens) (P11712 whole entry, looked up): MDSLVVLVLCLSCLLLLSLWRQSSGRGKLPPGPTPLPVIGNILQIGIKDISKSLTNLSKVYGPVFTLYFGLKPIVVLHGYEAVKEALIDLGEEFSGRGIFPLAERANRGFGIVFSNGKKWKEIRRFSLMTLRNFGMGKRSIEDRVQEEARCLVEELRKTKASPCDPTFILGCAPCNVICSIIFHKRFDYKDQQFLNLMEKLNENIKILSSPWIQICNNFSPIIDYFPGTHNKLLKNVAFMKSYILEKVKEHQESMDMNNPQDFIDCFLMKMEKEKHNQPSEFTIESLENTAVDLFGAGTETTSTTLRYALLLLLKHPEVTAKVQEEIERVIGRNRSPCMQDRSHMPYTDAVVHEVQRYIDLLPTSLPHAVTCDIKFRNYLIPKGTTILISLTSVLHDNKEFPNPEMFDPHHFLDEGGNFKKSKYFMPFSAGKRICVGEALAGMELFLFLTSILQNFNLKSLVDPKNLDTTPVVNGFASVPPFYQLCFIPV

This assay has as its target Cytochrome P450 2C9 (Homo sapiens) (UniProt P11712). In words: Cytochrome panel assay with activity outcomes. Conditions: recombinant CYP, pro-luciferin dealkylation, luminescence, p450-cyp2c9; series mostly up to 57.1 µM.
Take `CC1CC(=O)c2cnc(N)nc2C1` (stereo not given): the AC50 entry was “inactive”.
On the same count and under the same terms, the entry for `CC(C)[C@H]1C(=O)C(C(N)=O)=C(O)[C@]2(O)C(=O)C3=C(O)c4c(O)ccc(N(C)C)c4C[C@H]3C[C@@H]12` is “inactive”; for `O=S(=O)(NCCNC/C=C\c1ccc(Br)cc1)c1cccc2cnccc12` it is “inactive”.
In the case of `Cc1ccc(NNS(=O)(=O)c2ccc(C)cc2)cc1`, the AC50 was 8.91 µM (active).
The same measure, in the same setting: the figure for `COc1ccc(C)cc1NC(=O)CN1CCN(S(=O)(=O)c2ccc(F)cc2)CC1` is 2.51 µM (active).
Still for that read-out and setting: in the case of `CCSC(=N)N` it was “inactive”; in that of `COCCNC(=O)c1onc(CSc2ccc(Cl)cc2)c1C(=O)O`, 5.01 µM (active); in that of `COc1c2occc2c(OC)c2c(=O)cc(C)oc12`, “inactive”.
Same read-out and setting: in the case of `Cc1nc2cnc(N(C)C)nc2n(Cc2cccs2)c1=O` it was “inactive”.
On to `CCCN(CCC)S(=O)(=O)c1ccc(C(=O)O)cc1`, for which the AC50 result was “inactive”.
As to `C=CCCC(=O)Nc1nc(C)c(-c2csc(Nc3ccc(Cl)cc3)n2)s1`, the AC50 is 10 µM (active).
The same measure, in the same setting: in the case of `NS(=O)(=O)c1cc2c(cc1C(F)(F)F)N[C@H](Cc1ccccc1)NS2(=O)=O` it was “inactive”.
In the case of `Cc1ccc(NC(=O)CCN2C(=O)c3ccncc3C2=O)cc1`, the AC50 was 14.1 µM (active).
The same measure, in the same setting: the entry for `CN1CCN([C@@H]2Cc3ccccc3Sc3ccc(Cl)cc32)CC1` is “inactive”; for `O=C(c1cc(Br)ccc1O)c1cc(Br)ccc1O` it is 0.1 µM (active).
The same measure, in the same setting: in the case of `COc1ncc2nc(-c3ccc(Cl)cc3)c(=O)n(-c3ccccc3)c2n1` it was “inactive”.
On the same count and under the same terms, the entry for `N[C@](CC1c2ccccc2Oc2ccccc21)(C(=O)O)[C@@H]1C[C@@H]1C(=O)O` is “inactive”.
With `N#CC(C#N)=CNCCN1CCN(C=C(C#N)C#N)CC1`, the activity, negative = inhibition was 5.25% [at 11.4 µM] (inactive).
Turning to `CCc1ccc(N/C(SCc2ccccc2C)=C(/C#N)C(=O)NCc2ccco2)cc1`, the AC50 was 3.16 µM (active).
Take `C[C@@H]1C[C@@H]2[C@H]3CCC4=CC(=O)C=C[C@]4(C)[C@]3(Cl)[C@@H](O)C[C@@]2(C)[C@@]1(O)C(=O)CO`: the AC50 result is “inactive”.
Still for that read-out and setting: the entry for `O=C(O)Cc1ccc(O)c(O)c1` is “inactive”.
On the same count and under the same terms, in the case of `Cc1c(C(=O)Nc2nccs2)sc2nc(-c3cccs3)cc(C(F)(F)F)c12` it was 3.16 µM (active); in that of `C/C(=N\OC(=O)c1ccc(F)cc1)c1nccs1`, “inactive”; in that of `Cn1cc(-c2nc3cnc(Oc4ccccc4)nc3n(Cc3cccs3)c2=O)c2ccccc21`, “inactive”.
Turning to `CC1CC(C)CN(CCCNC(=O)C2CCCN(c3nnc(N4CCCC4=O)s3)C2)C1` (stereo not given), the AC50 result was “inactive”.
As to `CCN(CC)c1ccc2cc(C(C)=O)c(=O)oc2c1`, the AC50 result is “inactive”.
On the same count and under the same terms, the figure for `Cc1ccccc1Cn1cnc2c(cnn2C(C)(C)C)c1=O` is 15.8 µM (active); for `N#Cc1cccc(-c2nc3cnc(Oc4cccc(Cl)c4)nc3n(C3CC3)c2=O)c1` it is 3.16 µM (active); for `CCCC(=O)Nc1c(C)n[nH]c1C` it is “inactive”.
On the same count and under the same terms, the entry for `O=C(COC(=O)COc1ccccc1)Nc1ccc(OC(F)(F)F)cc1` is “inactive”; for `CC(C)NC[C@H]1CCc2cc(CO)c([N+](=O)[O-])cc2N1` it is “inactive”; for `Cc1nc2cnc(Oc3ccccc3)nc2n(Cc2cccs2)c1=O` it is 25.1 µM (active).
Still for that read-out and setting: the figure for `O=C(Cn1c(C(F)(F)F)nc2ccccc21)c1ccc(F)cc1` is 3.55 µM (active).
For the molecule `O=C(O)c1ccccc1C(=O)Nc1cc2c(cc1Br)-c1ccccc1C2=O`, the activity, negative = inhibition is -5.92% [at 11.4 µM] (inactive).
For `CC(=O)OC[C@@H]1O[C@H](CCO/N=C(\C)CCN2CCCc3nc(C)c(C)cc32)C=C[C@@H]1OC(C)=O`, the activity, negative = inhibition is -1.93% [at 11.4 µM] (inactive).
Take `COc1ccccc1-c1cncnc1NCc1cccnc1`: the activity, negative = inhibition was 3.29% [at 2.29 µM] (inactive).
With `CO[C@@H]1COC(=O)[C@H](COCc2ccccc2)NC(=O)C/C=C\[C@@H](C)[C@H](OC)COC(=O)[C@@H](C)NC(=O)C/C=C\[C@H]1C`, the activity, negative = inhibition is -22.8% [at 11.4 µM] (inactive).
Consider `CCC/C=C(\CCC)C(NS(=O)(=O)c1ccc(Cl)cc1)c1ccccc1` (stereo not given), for which the AC50 was 2.51 µM (active).
The same measure, in the same setting: the entry for `CC(C)C[C@H](NC(=O)[C@@H](O)[C@@H](N)Cc1ccccc1)C(=O)O` is “inactive”.
Regarding `Cc1ccc(C(=O)NN2CCOCC2)cc1`, the AC50 entry was “inactive”.
Same read-out and setting: in the case of `COc1ccc2c(c1OC)C(=O)N(C(C)C(=O)O)C2=O` (stereo not given) it was “inactive”.
On the same count and under the same terms, the figure for `CCC/C=C(\CCC)C(NS(=O)(=O)c1ccc(Cl)cc1)c1ccc(C(=O)OC)cc1` (stereo not given) is 3.16 µM (active); for `Cc1cccc(N/C(=N\S(=O)(=O)c2ccccc2)C(F)(F)F)c1` it is 2.51 µM (active).
For `COC(=O)c1ccc(C#CC(NP(=O)(c2ccccc2)c2ccccc2)c2ccccc2)cc1` (stereo not given), the AC50 is 10 µM (active).
With `CCc1ccc(Nc2ncccc2C#N)cc1`, the AC50 was 17.8 µM (active).
The same measure, in the same setting: the entry for `CC(=O)NCCc1ccc(O)c(O)c1` is “inactive”; for `CC(=O)Nc1c(C(=O)N2CCOCC2)cnn1-c1ccc(C)c(C)c1` it is “inactive”.
As for `Cn1c(=O)c2c(nc(Cc3ccccc3)n2CC(=O)O)n(C)c1=O`, the activity, negative = inhibition is -4.06% [at 11.4 µM] (inactive).
With `O=c1onc2n1-c1cc(Br)ccc1OC2`, the AC50 result was “inactive”.
In the case of `O=C(N/N=C/c1ccco1)c1ccc(Br)o1`, the AC50 entry is “inactive”.
The same measure, in the same setting: in the case of `CC(C)NC(=O)N1CCCC2(CCN(C(=O)c3cccn3C)CC2)C1` it was “inactive”.
On the same count and under the same terms, in the case of `COC(Cc1nnc(SC)n1-c1ccccc1)OC` it was “inactive”.
Same read-out and setting: the figure for `CCCC1(C)Nc2ccccc2-c2nc3ccccc3n21` (stereo not given) is 3.98 µM (active).
Take `C[C@H]1COC(=O)[C@H](Cc2ccccc2)NC(=O)[C@@H](C)COC(=O)[C@H](Cc2ccccc2)NC1=O`: the activity, negative = inhibition is -8.11% [at 11.4 µM] (inactive).
Consider `Cc1cc(C)cc(N(C(=O)Cc2cccs2)C(C(=O)NC2CCCCC2)c2ccccn2)c1` (stereo not given), for which the AC50 was 17.8 µM (active).
Same read-out and setting: in the case of `O=C1c2cccnc2C(=O)N1Cc1ccc(F)cc1` it was “inactive”; in that of `CC(=O)N1CCC[C@@]2(CCN(c3ncccn3)C2)C1`, “inactive”.
As to `NNC(=O)CNC(c1ccccc1)c1cc(Br)ccc1NC(=O)c1ccccc1Br` (stereo not given), the AC50 was 3.16 µM (active).
With `Cc1ccc(S(=O)(=O)c2cc(C#N)c(=O)[nH]c2N)cc1`, the AC50 is 11.2 µM (active).
The same measure, in the same setting: the entry for `COc1cc(C(=O)Nc2ccc3c(c2)OCCO3)c(-n2cnnn2)cc1OC` is “inactive”.
The same measure, in the same setting: the entry for `CC(C)NC[C@H](O)c1cc(O)cc(O)c1` is “inactive”; for `O=C(/C=C/c1ccc2ccccc2c1)c1ccoc1` it is “inactive”.
For `Nc1ccc(S(=O)(=O)Nc2ncccn2)cc1`, the activity, negative = inhibition is -7.42% [at 25.6 µM] (inactive).
Same read-out and setting: in the case of `COc1ccccc1-c1cncnc1N1CCN(C)CC1` it was 3.41% [at 2.29 µM] (inactive).
On to `CCCc1nnc(SCC(=O)N2CCCC(C)C2)n1CC1CCCO1` (stereo not given), for which the AC50 entry was “inactive”.
Still for that read-out and setting: the figure for `CCOc1ccc(N(C(C)C(=O)N/N=C(\C)c2cccc(NC(=O)c3ccccc3)c2)S(C)(=O)=O)cc1` (stereo not given) is 3.98 µM (active).
With `CCC(O)CNc1nc(-n2nc(C)cc2C)nc2sc3c(c12)CC(C)(C)OC3` (stereo not given), the AC50 was 14.1 µM (active).
The same measure, in the same setting: in the case of `O=C(c1cnccn1)N1CCC[C@@]2(CCN(c3ccccn3)C2)C1` it was “inactive”; in that of `N[C@@H](CS(=O)O)C(=O)O`, “inactive”.
For the molecule `COc1ccc(NC(=O)/C(=C\c2cc(OC)c(OC)cc2[N+](=O)[O-])NC(=O)c2ccccc2)cc1`, the AC50 is 7.94 µM (active).
On the same count and under the same terms, in the case of `O=C(NNC(=S)Nc1ccccc1)C1CC1` it was “inactive”.
For the molecule `Cc1ccc(C(=O)CN(C(=O)c2ccc(Cl)cc2)N2C(=O)c3ccccc3C2=O)cc1`, the AC50 is 3.16 µM (active).
Take `Cc1ccc(Cl)cc1N1CCN(S(=O)(=O)c2ccc3c(c2)OCCO3)CC1`: the AC50 is 2.82 µM (active).
For the molecule `CN[C@@H]1[C@H](O[C@H]2[C@@H](O[C@@H]3[C@@H](O)[C@@H](O)[C@@H](N=C(N)N)[C@@H](O)[C@@H]3N=C(N)N)O[C@@H](C)[C@]2(O)CO)O[C@H](CO)[C@@H](O)[C@@H]1O`, the activity, negative = inhibition was 4.16% [at 25.6 µM] (inactive).
For `CCN1CCN(c2cc(=O)n(-c3cc(Cl)ccc3C)c(=O)[nH]2)CC1`, the AC50 result is “inactive”.
On the same count and under the same terms, in the case of `Cc1ccc(C(=O)Nc2ccc(Cc3ccncc3)cc2)cc1[N+](=O)[O-]` it was 0.631 µM (active).
As to `Cc1cnc(CNc2ccnc(-c3ccccc3Cl)n2)cn1`, the activity, negative = inhibition is 7.84% [at 2.29 µM] (inactive).
With `CCNc1nc(Sc2ccc(C)cc2)cc(C(F)(F)F)n1`, the AC50 is 25.1 µM (active).
`Cc1ccc(NC(=S)Nc2ccc(Br)cc2)cc1`: the AC50 entry is “inactive”.
In the case of `C[C@@H](c1ccccc1)N1C(=O)[C@H]2[C@@H]3[C@H](O)C=CC(=O)[C@H]3CC[C@H]2C1=O`, the activity, negative = inhibition was 3.06% [at 11.4 µM] (inactive).
On to `COc1ccccc1CNc1ccnc(-c2ccc(N(C)C)cc2)n1`, for which the activity, negative = inhibition was -19.9% [at 2.29 µM] (inactive).
Still for that read-out and setting: the figure for `COc1cccc(-c2cc(N(C)Cc3ccco3)ncn2)c1` is -6.29% [at 2.29 µM] (inactive).
Take `CCOc1cc2[nH]c(=O)n(CCCC(=O)NCc3ccc(OC)cc3)c(=O)c2cc1OCC`: the AC50 is 4.47 µM (active).
With `COc1ccc(CCN(C)CCc2ccc(OC)c(OC)c2)cc1OC`, the AC50 entry was “inactive”.
The same measure, in the same setting: the figure for `Cc1cc(OCC(F)(F)C(F)(F)C(F)(F)C(F)(F)C(F)(F)C(F)F)nc(N)n1` is 12.6 µM (active); for `CCCNc1[nH]c(=O)n(C)c(=O)c1N=O` it is “inactive”; for `COC(=O)[C@@]1(Cc2ccc(F)cc2)[C@H]2c3cc(C(=O)N4CCCC4)n(Cc4ccc(C)o4)c3C[C@H]2CN1C(=O)c1ccccc1` it is 3.98 µM (active).
On the same count and under the same terms, the entry for `O=C(c1cnccn1)N1CCC2(CC1)CCN(C(c1ccccc1)c1ccccc1)CC2` is “inactive”.
Still for that read-out and setting: the figure for `Cc1cccc(N2CCN(C(=O)CSCc3c(C)noc3C)CC2)c1C` is 12.6 µM (active).
As to `CN1CCCC2(CCN(S(=O)(=O)c3ccccc3)CC2)C1`, the AC50 result was “inactive”.
On the same count and under the same terms, the figure for `O=C(c1ccncc1)N1CCC2(CC1)CCN(c1ccccc1)CC2` is 10 µM (active); for `COc1ccc2ccccc2c1/C=C\C(=O)c1ccccc1` it is 1.26 µM (active).
The same measure, in the same setting: in the case of `CCn1c2ccc(Cl)cc2c2nc3ccccc3nc21` it was 10 µM (active); in that of `COc1cccc(Cn2c(=O)cnc3cnc(OC)nc32)c1`, “inactive”.
Turning to `O=C(Nc1cccc(C(F)(F)F)c1)N(Cc1ccc(Cl)cc1)CC(O)C(F)(F)F` (stereo not given), the AC50 was 8.91 µM (active).
The same measure, in the same setting: the figure for `CC(Sc1nc(NCc2ccccc2)nc(N(C)C)n1)C(=O)Nc1ccccc1` (stereo not given) is 0.562 µM (active); for `CC(C)(C)NC(=O)Cn1cnc([N+](=O)[O-])n1` it is “inactive”.
Regarding `O=c1c(-c2ccc(F)cc2)nc2cnc(N3CCNCC3)nc2n1-c1ccccc1`, the AC50 result was “inactive”.
On the same count and under the same terms, in the case of `NC(=O)C1CCN(C(=O)OCc2ccccc2)CC1` it was “inactive”; in that of `O=C(c1csnn1)N1CCC2(CC1)CN(c1ccccn1)C2`, “inactive”.
Take `CC1(C)CC(=O)C2=C(C1)Nc1cc3c(cc1C2c1ccc(F)cc1)OCO3` (stereo not given): the AC50 was 4.47 µM (active).
Still for that read-out and setting: the entry for `COc1ccc(CNCCC(c2ccc(OC(C)C)cc2)C(C)C)cc1OC` (stereo not given) is “inactive”.
Same read-out and setting: the entry for `Cc1cc(C)cc(-n2nnnc2-c2cn(C)nc2C(F)(F)F)c1` is “inactive”; for `COc1cccc(Cn2c(=O)c(-c3cccs3)nc3cncnc32)c1` it is 2.51 µM (active).
On the same count and under the same terms, the figure for `CCOc1ccc(-c2cc(CCCC(=O)NCCc3ccc(OC)c(OC)c3OC)no2)cc1` is 1 µM (active).

These data come from PubChem BioAssay AID1851 (National Center for Advancing Translational Sciences (NCATS), 2009).
